Among the data in paper PMC7862700, “An all-to-all approach to the identification of sequence-specific readers for epigenetic DNA modifications on cytosine” are binding signal values, retold here.

What all share (assay): DAPPL (digital affinity profiling via proximity ligation, sequencing); 10 mM Tris-HCl pH 7.5, 50 mM NaCl, 1 mM DTT, 4% glycerol, room temperature, 30 min; GST-TFs on glutathione beads, 16-mer random dsDNA library, 0.1% formaldehyde crosslink after washing; high values mean tight binding
Holding throughout (conditions): protein: recombinant; tags: N-terminal GST; dsDNA, one strand shown

One assay addresses T1, ELK1 (Homo sapiens, UniProt P19419 1-428).
T1 sequence: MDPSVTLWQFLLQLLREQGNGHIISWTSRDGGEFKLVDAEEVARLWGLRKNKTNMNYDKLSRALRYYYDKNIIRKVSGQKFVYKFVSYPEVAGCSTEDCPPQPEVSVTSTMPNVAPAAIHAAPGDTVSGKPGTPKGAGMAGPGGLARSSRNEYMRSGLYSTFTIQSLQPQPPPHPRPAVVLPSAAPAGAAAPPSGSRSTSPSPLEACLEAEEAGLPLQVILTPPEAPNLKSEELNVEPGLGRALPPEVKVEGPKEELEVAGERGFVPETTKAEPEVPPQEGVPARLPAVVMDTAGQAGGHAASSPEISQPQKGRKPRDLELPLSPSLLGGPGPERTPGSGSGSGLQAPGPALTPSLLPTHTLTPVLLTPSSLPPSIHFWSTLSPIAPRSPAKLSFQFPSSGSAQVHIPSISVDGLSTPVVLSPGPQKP
In outline:
(§1)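 A tag-only sample was pooled with DNA-barcoded human transcription factors that had been expressed in yeast as GST fusions and captured on glutathione beads. The pools were incubated for 30 min at room temperature with 200 nmole of a random double-stranded 16-mer DNA library in Tris/NaCl/DTT/glycerol buffer, then washed, crosslinked with 0.1% formaldehyde, proximity-ligated (BsaI/T4 ligase, 1 h, 37 °C), PCR-amplified and sequenced on an Illumina NextSeq500. Binding signal is each hexamer's read frequency for a factor divided by its frequency for the tag-only sample.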

Another assay addresses T2, ERG (Homo sapiens, UniProt P11308 1-479).
T2 sequence: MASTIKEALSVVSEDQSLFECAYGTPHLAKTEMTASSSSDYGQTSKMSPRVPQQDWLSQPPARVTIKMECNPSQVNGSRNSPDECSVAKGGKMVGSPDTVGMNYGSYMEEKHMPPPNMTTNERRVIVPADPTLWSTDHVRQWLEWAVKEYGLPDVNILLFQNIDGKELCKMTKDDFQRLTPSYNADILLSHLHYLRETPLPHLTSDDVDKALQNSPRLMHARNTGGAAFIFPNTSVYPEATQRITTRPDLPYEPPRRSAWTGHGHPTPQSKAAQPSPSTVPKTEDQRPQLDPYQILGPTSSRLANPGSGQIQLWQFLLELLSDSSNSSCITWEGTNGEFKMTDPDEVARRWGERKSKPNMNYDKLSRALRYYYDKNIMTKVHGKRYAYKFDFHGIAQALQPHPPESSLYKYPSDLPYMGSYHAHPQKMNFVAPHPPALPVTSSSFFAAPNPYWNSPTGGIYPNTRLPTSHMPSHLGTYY
Summed up: as §1

The target of the next assay is T3, EHF (Homo sapiens, UniProt Q9NZC4 1-300).
T3 sequence: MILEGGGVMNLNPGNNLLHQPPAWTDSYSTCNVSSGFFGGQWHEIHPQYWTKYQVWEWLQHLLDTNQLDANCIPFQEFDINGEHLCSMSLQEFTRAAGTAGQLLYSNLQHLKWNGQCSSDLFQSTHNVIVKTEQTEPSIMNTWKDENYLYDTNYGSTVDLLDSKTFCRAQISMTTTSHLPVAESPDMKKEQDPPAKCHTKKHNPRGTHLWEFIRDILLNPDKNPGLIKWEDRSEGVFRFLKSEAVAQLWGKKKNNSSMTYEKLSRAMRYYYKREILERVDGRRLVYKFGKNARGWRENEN
In outline: as §1

For the next assay, the target named is T4, SPIC (Homo sapiens, UniProt Q8N5J4 1-248).
T4 sequence: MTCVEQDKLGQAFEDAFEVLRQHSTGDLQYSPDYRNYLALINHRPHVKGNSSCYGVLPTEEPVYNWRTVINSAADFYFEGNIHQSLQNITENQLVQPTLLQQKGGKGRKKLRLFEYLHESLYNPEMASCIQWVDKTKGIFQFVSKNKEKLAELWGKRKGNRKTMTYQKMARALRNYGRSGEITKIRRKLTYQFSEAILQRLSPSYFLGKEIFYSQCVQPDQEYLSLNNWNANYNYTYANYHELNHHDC
Summed up:
as §1

For the next assay, the target named is ELF4 (Homo sapiens, UniProt Q99607 1-663). In outline:
as §1

The next assay has as its target T5, ELK4 (Homo sapiens, UniProt P28324-2 1-405).
T5 sequence: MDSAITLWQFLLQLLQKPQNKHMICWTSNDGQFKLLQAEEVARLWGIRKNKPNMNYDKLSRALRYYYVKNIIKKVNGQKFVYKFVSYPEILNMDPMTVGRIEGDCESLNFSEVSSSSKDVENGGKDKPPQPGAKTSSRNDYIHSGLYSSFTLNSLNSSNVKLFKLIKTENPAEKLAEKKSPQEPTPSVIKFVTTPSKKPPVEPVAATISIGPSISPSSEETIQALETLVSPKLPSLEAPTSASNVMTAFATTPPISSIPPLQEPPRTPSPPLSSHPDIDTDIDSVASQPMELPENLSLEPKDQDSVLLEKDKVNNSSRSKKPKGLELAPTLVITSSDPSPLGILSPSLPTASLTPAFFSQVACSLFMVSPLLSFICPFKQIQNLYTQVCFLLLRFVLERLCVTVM
Summed up:
as §1

In another assay the target is ETV1 (Homo sapiens, UniProt P50549 1-477). Summed up:
as §1

A further assay addresses T6, ETS2 (Homo sapiens, UniProt P15036 1-469).
T6 sequence: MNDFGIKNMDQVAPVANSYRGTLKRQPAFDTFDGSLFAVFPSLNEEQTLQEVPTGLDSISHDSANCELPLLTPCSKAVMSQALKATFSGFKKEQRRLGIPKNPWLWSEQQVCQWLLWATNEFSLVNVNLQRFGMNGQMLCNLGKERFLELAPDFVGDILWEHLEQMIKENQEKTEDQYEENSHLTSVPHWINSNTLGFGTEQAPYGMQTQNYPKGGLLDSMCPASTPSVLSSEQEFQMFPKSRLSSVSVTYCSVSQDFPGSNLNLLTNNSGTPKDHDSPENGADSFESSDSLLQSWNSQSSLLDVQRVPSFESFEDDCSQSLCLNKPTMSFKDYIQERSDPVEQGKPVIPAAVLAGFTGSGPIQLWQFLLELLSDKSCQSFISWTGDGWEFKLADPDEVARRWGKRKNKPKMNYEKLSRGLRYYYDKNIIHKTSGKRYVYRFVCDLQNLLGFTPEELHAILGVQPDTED
Summed up: as §1

The target of a further assay is T7, SPDEF (Homo sapiens, UniProt O95238 1-335).
T7 sequence: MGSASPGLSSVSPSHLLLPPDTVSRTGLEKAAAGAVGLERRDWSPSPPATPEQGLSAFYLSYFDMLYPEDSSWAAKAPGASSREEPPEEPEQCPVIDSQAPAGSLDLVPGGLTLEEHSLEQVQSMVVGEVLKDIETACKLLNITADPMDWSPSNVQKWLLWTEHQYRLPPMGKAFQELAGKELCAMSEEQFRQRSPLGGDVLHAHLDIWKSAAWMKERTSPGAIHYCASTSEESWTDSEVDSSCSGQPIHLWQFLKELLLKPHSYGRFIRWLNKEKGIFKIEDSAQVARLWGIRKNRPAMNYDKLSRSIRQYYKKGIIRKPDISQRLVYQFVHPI
Summed up:
as §1

The target of the next assay is T8, ETV3 (Homo sapiens, UniProt P41162-2 1-143).
T8 sequence: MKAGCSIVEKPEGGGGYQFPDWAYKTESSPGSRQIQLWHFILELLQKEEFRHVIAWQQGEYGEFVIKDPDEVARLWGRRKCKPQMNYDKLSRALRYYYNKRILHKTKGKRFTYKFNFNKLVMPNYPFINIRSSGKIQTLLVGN
Summed up:
as §1

The next assay concerns the target T9, GABPA (Homo sapiens, UniProt Q06546 1-454).
T9 sequence: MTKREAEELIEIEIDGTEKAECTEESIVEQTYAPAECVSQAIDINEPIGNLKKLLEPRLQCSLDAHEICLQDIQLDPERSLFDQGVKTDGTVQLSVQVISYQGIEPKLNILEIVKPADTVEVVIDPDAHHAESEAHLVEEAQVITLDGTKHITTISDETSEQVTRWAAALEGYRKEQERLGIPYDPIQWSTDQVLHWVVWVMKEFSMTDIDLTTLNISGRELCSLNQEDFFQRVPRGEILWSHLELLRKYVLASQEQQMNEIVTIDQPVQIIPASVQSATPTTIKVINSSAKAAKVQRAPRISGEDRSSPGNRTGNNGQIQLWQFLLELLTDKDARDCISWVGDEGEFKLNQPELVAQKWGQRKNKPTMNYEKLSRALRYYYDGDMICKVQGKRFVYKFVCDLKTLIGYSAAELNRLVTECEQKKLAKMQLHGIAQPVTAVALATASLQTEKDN
In outline: as §1

The target of the next assay is ELF1 (Homo sapiens, UniProt P32519 1-619). Summed up: as §1
ELF1, sequence (P32519 whole entry): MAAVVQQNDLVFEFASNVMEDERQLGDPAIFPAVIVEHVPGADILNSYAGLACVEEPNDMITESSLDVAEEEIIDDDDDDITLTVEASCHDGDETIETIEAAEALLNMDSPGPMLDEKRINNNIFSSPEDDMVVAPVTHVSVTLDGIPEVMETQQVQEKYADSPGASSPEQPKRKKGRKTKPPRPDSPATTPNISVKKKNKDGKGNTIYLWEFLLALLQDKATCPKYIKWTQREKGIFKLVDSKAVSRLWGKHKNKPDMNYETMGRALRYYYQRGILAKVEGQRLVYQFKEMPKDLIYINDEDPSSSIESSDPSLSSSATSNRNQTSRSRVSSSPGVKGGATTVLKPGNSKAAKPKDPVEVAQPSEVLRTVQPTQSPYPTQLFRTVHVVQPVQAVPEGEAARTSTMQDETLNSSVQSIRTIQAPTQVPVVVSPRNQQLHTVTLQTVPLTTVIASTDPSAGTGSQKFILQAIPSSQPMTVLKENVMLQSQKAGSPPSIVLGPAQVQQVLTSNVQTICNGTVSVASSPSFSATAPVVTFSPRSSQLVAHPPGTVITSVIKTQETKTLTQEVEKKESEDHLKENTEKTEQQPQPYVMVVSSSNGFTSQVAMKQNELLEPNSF
Another assay deals with T10, ELK3 (Homo sapiens, UniProt P41970 1-407).
T10 sequence: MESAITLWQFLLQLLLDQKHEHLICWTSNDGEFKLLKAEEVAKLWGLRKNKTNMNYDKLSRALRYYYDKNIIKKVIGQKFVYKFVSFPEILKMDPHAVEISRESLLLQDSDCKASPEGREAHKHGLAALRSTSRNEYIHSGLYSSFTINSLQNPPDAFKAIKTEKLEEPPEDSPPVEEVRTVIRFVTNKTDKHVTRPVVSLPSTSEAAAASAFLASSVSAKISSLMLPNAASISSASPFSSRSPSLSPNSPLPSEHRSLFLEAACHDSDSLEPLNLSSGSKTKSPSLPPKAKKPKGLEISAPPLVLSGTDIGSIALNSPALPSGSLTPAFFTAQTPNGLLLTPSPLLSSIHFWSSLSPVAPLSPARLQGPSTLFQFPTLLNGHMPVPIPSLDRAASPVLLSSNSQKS
Summed up: as §1

In a further assay the target is T11, ELF3 (Homo sapiens, UniProt P78545 1-371).
T11 sequence: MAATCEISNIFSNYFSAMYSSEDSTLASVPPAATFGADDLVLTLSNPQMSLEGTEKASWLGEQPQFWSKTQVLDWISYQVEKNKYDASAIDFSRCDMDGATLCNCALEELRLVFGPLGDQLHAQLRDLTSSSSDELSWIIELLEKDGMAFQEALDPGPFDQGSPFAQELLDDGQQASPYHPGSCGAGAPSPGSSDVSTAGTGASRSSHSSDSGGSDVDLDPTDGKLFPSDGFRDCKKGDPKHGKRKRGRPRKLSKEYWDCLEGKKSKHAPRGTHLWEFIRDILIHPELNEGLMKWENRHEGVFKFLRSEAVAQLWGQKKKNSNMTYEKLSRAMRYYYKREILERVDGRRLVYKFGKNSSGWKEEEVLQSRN
In outline:
as §1

For a further assay, the target named is T12, ETV3L (Homo sapiens, UniProt Q6ZN32 1-361).
T12 sequence: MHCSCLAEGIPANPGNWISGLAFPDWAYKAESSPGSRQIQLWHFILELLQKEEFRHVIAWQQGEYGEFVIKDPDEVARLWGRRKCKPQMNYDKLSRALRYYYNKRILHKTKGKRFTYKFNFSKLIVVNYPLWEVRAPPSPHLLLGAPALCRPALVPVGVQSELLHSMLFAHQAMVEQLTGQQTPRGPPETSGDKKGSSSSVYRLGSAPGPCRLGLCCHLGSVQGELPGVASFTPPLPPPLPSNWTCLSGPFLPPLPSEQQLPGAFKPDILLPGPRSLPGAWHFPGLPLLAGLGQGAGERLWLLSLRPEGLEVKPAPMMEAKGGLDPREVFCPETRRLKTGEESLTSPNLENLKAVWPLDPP
In outline:
as §1

The target of a further assay is T13, ETV7 (Homo sapiens, UniProt Q9Y603 1-341).
T13 sequence: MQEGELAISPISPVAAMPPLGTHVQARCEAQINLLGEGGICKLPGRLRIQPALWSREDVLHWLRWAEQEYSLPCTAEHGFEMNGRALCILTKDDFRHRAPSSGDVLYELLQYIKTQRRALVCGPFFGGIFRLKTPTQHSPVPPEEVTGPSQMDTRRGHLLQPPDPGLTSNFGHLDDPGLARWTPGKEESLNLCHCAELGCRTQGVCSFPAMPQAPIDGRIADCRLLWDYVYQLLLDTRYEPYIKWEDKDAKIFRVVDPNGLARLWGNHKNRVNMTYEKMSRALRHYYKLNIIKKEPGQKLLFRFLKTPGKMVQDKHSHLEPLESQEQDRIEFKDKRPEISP
Summed up: as §1

A further assay concerns the target ETV6 (Homo sapiens, UniProt P41212 1-452). Summed up:
as §1

ELF4, sequence (Q99607 whole entry): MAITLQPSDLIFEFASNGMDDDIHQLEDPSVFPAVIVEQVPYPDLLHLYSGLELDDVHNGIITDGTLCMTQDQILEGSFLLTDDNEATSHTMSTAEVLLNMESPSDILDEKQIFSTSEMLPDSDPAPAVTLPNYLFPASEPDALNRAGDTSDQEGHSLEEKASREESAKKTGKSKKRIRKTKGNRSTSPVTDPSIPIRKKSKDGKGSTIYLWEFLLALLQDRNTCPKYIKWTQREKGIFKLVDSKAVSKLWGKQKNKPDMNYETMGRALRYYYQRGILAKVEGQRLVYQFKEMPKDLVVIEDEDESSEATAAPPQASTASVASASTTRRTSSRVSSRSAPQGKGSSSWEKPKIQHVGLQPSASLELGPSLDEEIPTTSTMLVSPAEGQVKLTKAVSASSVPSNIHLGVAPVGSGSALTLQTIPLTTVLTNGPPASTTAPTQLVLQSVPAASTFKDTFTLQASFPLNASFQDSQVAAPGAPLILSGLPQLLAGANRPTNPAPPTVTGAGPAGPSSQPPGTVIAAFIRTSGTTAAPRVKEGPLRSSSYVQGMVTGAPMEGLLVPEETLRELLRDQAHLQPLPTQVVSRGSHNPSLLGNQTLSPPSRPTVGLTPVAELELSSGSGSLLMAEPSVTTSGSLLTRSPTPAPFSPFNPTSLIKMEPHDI
ETV1, sequence (P50549 whole entry): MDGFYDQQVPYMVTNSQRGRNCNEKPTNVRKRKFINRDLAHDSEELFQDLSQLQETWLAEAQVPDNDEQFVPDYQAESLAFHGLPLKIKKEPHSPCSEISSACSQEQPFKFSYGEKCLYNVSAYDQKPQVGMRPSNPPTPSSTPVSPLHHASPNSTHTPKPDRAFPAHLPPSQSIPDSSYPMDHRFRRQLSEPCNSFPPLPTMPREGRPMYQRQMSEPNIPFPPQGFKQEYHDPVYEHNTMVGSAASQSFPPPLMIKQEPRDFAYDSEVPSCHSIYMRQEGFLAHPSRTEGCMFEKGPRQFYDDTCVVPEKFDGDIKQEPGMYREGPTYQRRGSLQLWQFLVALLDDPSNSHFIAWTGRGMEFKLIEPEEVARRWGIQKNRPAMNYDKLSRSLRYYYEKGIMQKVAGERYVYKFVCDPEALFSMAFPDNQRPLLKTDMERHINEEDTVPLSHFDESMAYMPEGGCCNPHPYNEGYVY
ETV6, sequence (P41212 whole entry): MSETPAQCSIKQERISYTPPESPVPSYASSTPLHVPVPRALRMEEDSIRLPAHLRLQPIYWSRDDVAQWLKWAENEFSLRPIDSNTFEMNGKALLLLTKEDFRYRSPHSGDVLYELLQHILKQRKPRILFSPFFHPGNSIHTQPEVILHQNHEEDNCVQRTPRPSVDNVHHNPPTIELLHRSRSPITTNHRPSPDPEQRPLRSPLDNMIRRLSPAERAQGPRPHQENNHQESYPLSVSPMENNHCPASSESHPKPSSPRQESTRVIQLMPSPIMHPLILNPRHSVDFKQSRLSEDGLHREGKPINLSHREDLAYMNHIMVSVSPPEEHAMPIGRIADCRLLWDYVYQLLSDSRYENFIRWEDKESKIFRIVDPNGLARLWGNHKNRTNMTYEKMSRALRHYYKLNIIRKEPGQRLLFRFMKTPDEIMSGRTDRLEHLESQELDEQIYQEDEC

Take GCTAAG: the binding signal is 1.08 fold enrichment (6-mer frequency, TF over GST control) with ELK1; 1.01 fold enrichment (6-mer frequency, TF over GST control) with ERG; 1.05 fold enrichment (6-mer frequency, TF over GST control) in the assay with EHF; 1.08 fold enrichment (6-mer frequency, TF over GST control) in the assay with SPIC; 1.06 fold enrichment (6-mer frequency, TF over GST control) in the assay with ELF4; 1.18 fold enrichment (6-mer frequency, TF over GST control) with ELK4. Moreover, the binding signal with ETV1 was 1 fold enrichment (6-mer frequency, TF over GST control); with ETS2, 1.04 fold enrichment (6-mer frequency, TF over GST control); with SPDEF, 1.11 fold enrichment (6-mer frequency, TF over GST control); in the assay with ETV3, 1.04 fold enrichment (6-mer frequency, TF over GST control).

ATAAGT: the binding signal was 1.05 fold enrichment (6-mer frequency, TF over GST control) in the assay with ELK1; 1.07 fold enrichment (6-mer frequency, TF over GST control) with GABPA; 1.08 fold enrichment (6-mer frequency, TF over GST control) in the assay with ELF1; 1.04 fold enrichment (6-mer frequency, TF over GST control) with EHF; 1.09 fold enrichment (6-mer frequency, TF over GST control) with ELK3; 1.02 fold enrichment (6-mer frequency, TF over GST control) with SPIC. For the same sequence, the binding signal with ELF4 was 1.1 fold enrichment (6-mer frequency, TF over GST control); with ELK4, 1.06 fold enrichment (6-mer frequency, TF over GST control); with ELF3 it was 1.09 fold enrichment (6-mer frequency, TF over GST control); with ETV3L it was 1.05 fold enrichment (6-mer frequency, TF over GST control); in the assay with ETS2 it was 1.06 fold enrichment (6-mer frequency, TF over GST control); with SPDEF it was 1.05 fold enrichment (6-mer frequency, TF over GST control). Moreover, the binding signal was 1.05 fold enrichment (6-mer frequency, TF over GST control) in the assay with ETV7; 1.03 fold enrichment (6-mer frequency, TF over GST control) in the assay with ETV3; 1.06 fold enrichment (6-mer frequency, TF over GST control) with ETV6.
